Values without a mark were called inactive. The source made the active and inactive calls.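 The calls were made as follows: active = inhibition at or above 50% relative to wild type and mutant plate controls; inactive = inhibition below 50%.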
Test: loss of swimming-algae plug formation – whole organism, Chlamydomonas reinhardtii, WT vs cilia-less mutant, absorbance, 96-well, primary screen (AID 463189);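 also: 0% = wild type cc124 cells in DMSO and 100% = ciliumless bld1 mutant cells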
Conditions: Chlamydomonas reinhardtii gravitaxis, OD600 absorbance, 2 days; at 10 µM; active compounds read high

Compound | inhibition
NC/C=C\C(=O)O | 3.63%
NC(N)=NCc1cccc(I)c1 | 4.17%
CN(C)CCCO[C@@H]1[C@H]2OC(C)(C)O[C@H]2O[C@@H]1C(O)CO (stereo partly drawn) | 0.355%
O=C(OCCN1CCOCC1)C1(c2ccccc2)CCCCC1 | 2.35%
C[C@]12C=CC(=O)C=C1CC[C@@H]1C2=CC[C@]2(C)[C@@H](C(=O)CN3CCN(c4cc(N5CCCC5)nc(N5CCCC5)n4)CC3)CC[C@@H]12 | 3%
CC(C)(C)c1onc(OCP(=O)(O)O)c1CC(N)C(=O)O (stereo not drawn) | 9%
CC1COc2c(N3CCN(C)CC3)c(F)cc3c(=O)c(C(=O)O)cn1c23 (stereo not drawn) | 6.49%
CN[C@H](CC(C)C)C(=O)N[C@H]1C(=O)N[C@@H](CC(N)=O)C(=O)N[C@H]2C(=O)N[C@H]3C(=O)N[C@H](C(=O)N[C@H](C(=O)O)c4cc(O)cc(O)c4-c4cc3ccc4O)[C@H](O)c3ccc(c(Cl)c3)Oc3cc2cc(c3O[C@@H]2O[C@H](CO)[C@@H](O)[C@H](O)[C@H]2O[C@H]2C[C@](C)(N)[C@H](O)[C@H](C)O2)Oc2ccc(cc2Cl)[C@H]1O | 15.1%
Cc1ccccc1CNc1ncnc2c1ncn2C1OC(CO)C(O)C1O (stereo not drawn) | -2.9%
NNCCc1ccccc1 | 3.74%
Cc1cccc(C)c1NC(=O)C[N+](C)(C)C | 7.92%
O=c1[nH]cc(F)c(=O)[nH]1 | 2.19%
O=C(O)[C@@H]1C[C@H](C(=O)O)N1 | 1.3%
CC(COc1ccc(/C=C/c2ccccc2)cc1)[N+](C)(C)C (stereo not drawn) | 52% (active)
CC(C)C[C@H](NC(=O)[C@@H](O)[C@H](N)Cc1ccccc1)C(=O)O | 3.44%
Cc1ccc(O)c(N=Nc2ccccc2)n1 | -1.99%
CC(N)=O | 0.285%
Clc1ccccc1C(c1ccccc1)(c1ccccc1)n1ccnc1 | 96% (active)
Oc1cc(O)c2c(c1)O[C@H](c1ccc(O)c(O)c1)[C@@H](O)C2 | 2.87%
COc1ccccc1N1CCN(CCN(C(=O)C2CCCCC2)c2ccccn2)CC1 | 9.85%
CC1(C)CCC=[N+]1[O-] | 0.394%
CC(=O)NCCc1ccc(O)c(O)c1 | 5.98%
O=C(O)C1=CCCNC1 | 5.21%

— PubChem BioAssay
